Of roughly 8,800 targets only a part is listed; those with a hit were picked by preference. About 0.5% of all pairs of compound and target were hits.
What was measured:
Assay in all cases: log2 fold change, soluble protein after heating vs DMSO (PISA); higher = thermal stabilisation; K562 lysate, 10 uM; active = over 0.2 and 3.5 SD of the protein, either way, in both replicates (recomputed)
nilotinib = compound: Cc1cn(-c2cc(NC(=O)c3ccc(C)c(Nc4nccc(-c5cccnc5)n4)c3)cc(C(F)(F)F)c2)cn1 [nilotinib]
In short: (§1)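 Values give the log-two fold change in thermal stability against solvent controls, from duplicates. Crude K562 extract at 1 mg/mL protein, made by dounce homogenisation in PBS pH 7.4 with 1 mM MgCl2, was treated with 10 μM compound for 30 min. After 3 min heating across 48°C-58°C, aliquots were pooled, adjusted to 0.5% NP-40 at 4°C and centrifuged at 21,000xg for 90 min. The supernatant was measured by TMTpro 16plex LC-MS/MS with channel sums equalised.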

[1] = compound: Cc1nc(Nc2n[nH]c3c2CN(C(=O)N[C@H](CN(C)C)c2ccccc2)C3(C)C)c2sccc2n1
In short: as §1

dasatinib = compound: Cc1nc(Nc2ncc(C(=O)Nc3c(C)cccc3Cl)s2)cc(N2CCN(CCO)CC2)n1 [dasatinib]
In short: as §1

[2] = compound: Cc1ncc(-c2ccnc(Nc3ccc(S(C)(=O)=O)cc3)n2)n1C(C)C
In short: as §1

[3] = compound: Cn1cc(-c2ccc3c(c2)CCN3C(=O)Cc2cccc(C(F)(F)F)c2)c2c(N)ncnc21
In short: as §1

quisinostat = compound: Cn1cc(CNCC2CCN(c3ncc(C(=O)NO)cn3)CC2)c2ccccc21 [quisinostat]
In short: as §1

tipifarnib = compound: Cn1cncc1[C@@](N)(c1ccc(Cl)cc1)c1ccc2c(c1)c(-c1cccc(Cl)c1)cc(=O)n2C [tipifarnib]
In short: as §1

[4] = compound: NC(=O)Nc1cc(-c2cccc(F)c2)sc1C(=O)N[C@H]1CCCNC1
In short: as §1

[5] = compound: NC(=O)c1cnc(N[C@@H]2CCCC[C@@H]2N)nc1Nc1cccc(-n2nccn2)c1
In short: as §1

[6] = compound: NC1(c2ccc(-c3nc4ccn5c(=O)[nH]nc5c4cc3-c3ccccc3)cc2)CCC1
In short: as §1

Measured: log2 fold change

R3HCC1 (UniProt Q9Y3T6)
Sequence of UniProt Q9Y3T6 (Q9Y3T6 whole entry, looked up, one chain of several): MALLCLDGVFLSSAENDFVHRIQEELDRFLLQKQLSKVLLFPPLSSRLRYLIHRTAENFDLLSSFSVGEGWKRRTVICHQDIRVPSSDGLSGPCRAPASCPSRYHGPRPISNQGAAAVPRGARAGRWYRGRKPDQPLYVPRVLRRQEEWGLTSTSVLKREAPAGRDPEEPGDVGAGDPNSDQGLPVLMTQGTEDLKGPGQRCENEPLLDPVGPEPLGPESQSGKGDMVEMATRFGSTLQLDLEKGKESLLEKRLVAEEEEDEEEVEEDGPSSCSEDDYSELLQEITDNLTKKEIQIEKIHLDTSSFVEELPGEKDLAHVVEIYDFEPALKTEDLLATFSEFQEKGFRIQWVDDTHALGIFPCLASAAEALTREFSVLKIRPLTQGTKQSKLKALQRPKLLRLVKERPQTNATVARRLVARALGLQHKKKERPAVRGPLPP
inactive: nilotinib -0.023 | [1] 0.012 | dasatinib 0.043 | [2] 0.011 | [3] -0.049 | quisinostat -0.014 | tipifarnib -0.058 | [4] -0.036 | [5] 0.003 | [6] 0.038

SCAF1 (UniProt Q9H7N4)
inactive: nilotinib -0.053 | [1] 0.115 | dasatinib -0.018 | [2] -0.13 | [3] -0.042 | quisinostat -0.019 | tipifarnib -0.06 | [4] -0.028 | [5] -0.014 | [6] 0.1

RAE1 (UniProt P78406)
inactive: nilotinib -0.093 | [1] 0.042 | dasatinib 0.002 | [2] 0.012 | [3] 0.033 | quisinostat 0.038 | tipifarnib -0.053 | [4] 0.026 | [5] 0.024 | [6] 0.015

RPS6KA3 (UniProt P51812)
Sequence of UniProt P51812 (P51812 whole entry, looked up): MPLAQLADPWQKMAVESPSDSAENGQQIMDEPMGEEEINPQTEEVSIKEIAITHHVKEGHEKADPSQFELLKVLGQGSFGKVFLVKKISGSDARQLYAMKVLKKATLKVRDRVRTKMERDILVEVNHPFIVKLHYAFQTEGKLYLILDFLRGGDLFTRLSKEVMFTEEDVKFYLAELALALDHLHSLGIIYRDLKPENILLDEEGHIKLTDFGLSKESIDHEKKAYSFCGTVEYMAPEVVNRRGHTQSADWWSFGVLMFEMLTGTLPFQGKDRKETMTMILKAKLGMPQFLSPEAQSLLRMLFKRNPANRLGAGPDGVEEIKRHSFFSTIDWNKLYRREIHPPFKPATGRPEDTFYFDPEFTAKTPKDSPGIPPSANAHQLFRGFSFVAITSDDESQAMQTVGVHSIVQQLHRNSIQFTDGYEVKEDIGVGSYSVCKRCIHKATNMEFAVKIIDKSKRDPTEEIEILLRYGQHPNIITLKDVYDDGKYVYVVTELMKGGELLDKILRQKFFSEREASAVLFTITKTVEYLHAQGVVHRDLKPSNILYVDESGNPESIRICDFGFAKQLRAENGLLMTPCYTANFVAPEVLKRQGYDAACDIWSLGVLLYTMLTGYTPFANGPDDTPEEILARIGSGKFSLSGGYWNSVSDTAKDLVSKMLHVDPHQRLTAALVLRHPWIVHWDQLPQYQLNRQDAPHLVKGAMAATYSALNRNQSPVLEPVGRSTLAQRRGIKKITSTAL
inactive: nilotinib -0.02 | [1] 0.17 | dasatinib -0.065 | [2] 0.039 | [3] 0.031 | quisinostat -0.046 | tipifarnib -0.023 | [4] 0.133 | [5] 0.09 | [6] 0.005

RSU1 (UniProt Q15404)
inactive: nilotinib 0.011 | [1] -0.011 | dasatinib 0.007 | [2] -0.028 | [3] 0.001 | quisinostat 0.112 | tipifarnib 0.016 | [4] -0.002 | [5] 0.007 | [6] 0.002

RHOU (UniProt Q7L0Q8)
Sequence of UniProt Q7L0Q8 (Q7L0Q8 whole entry, looked up): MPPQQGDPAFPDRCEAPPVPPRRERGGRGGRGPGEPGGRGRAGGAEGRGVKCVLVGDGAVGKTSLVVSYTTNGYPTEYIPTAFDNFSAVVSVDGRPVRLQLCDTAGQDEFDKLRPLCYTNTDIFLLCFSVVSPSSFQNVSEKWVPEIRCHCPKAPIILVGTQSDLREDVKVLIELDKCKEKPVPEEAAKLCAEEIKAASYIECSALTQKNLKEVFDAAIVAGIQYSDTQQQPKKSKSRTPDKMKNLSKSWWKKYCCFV
inactive: nilotinib -0.032 | [1] -0.028 | dasatinib -0.004 | [2] 0.114 | [3] 0.145 | quisinostat -0.053 | tipifarnib 0.12 | [4] 0.035 | [5] -0.045 | [6] 0.033

SEC62 (UniProt Q99442)
Sequence of UniProt Q99442 (Q99442 whole entry, looked up): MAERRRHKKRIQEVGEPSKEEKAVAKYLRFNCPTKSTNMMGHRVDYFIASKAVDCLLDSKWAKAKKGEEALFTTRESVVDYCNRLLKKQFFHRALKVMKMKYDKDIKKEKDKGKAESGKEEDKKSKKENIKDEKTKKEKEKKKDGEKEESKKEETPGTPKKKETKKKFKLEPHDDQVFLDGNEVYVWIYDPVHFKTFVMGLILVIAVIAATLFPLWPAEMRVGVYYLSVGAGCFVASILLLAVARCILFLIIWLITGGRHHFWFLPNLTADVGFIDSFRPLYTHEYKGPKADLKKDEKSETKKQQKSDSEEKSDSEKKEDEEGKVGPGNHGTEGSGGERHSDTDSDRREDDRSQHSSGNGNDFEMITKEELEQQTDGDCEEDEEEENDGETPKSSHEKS
inactive: nilotinib 0.013 | [1] -0.032 | dasatinib 0.01 | [2] -0.038 | [3] -0.011 | quisinostat 0.083 | tipifarnib -0.055 | [4] -0.045 | [5] -0.007 | [6] -0.01

RPL28 (UniProt P46779)
inactive: nilotinib -0.018 | [1] -0.011 | dasatinib 0.009 | [2] -0.015 | [3] -0.005 | quisinostat 0.08 | tipifarnib 0.002 | [4] -0.028 | [5] -0.011 | [6] -0.023

QTRT2 isoform 4 (UniProt Q9H974)
inactive: nilotinib -0.001 | [1] -0.024 | dasatinib 0.005 | [2] -0.024 | [3] -0.051 | quisinostat -0.059 | tipifarnib 0.022 | [4] 0.022 | [5] 0.004 | [6] 0.021

RDH14 (UniProt Q9HBH5)
Sequence of UniProt Q9HBH5 (Q9HBH5 whole entry, looked up): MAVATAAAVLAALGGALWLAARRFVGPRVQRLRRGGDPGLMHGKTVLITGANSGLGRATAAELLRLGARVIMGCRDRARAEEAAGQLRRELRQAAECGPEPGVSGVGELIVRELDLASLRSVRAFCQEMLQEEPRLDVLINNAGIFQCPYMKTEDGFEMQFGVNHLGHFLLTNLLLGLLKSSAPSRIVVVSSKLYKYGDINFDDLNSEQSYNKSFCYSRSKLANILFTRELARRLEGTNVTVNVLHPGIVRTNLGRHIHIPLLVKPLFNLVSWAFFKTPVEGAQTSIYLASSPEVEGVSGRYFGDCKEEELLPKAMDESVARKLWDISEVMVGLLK
inactive: nilotinib 0.008 | [1] -0.006 | dasatinib 0.023 | [2] 0.004 | [3] 0.009 | quisinostat -0.016 | tipifarnib 0.065 | [4] -0.011 | [5] -0.077 | [6] 0.048

SCCPDH (UniProt Q8NBX0)
inactive: nilotinib 0.12 | [1] -0.002 | dasatinib 0.058 | [2] 0.151 | [3] -0.019 | quisinostat -0.058 | tipifarnib 0.049 | [4] -0.217 | [5] -0.081 | [6] 0.022

SCNM1 (UniProt Q9BWG6)
Sequence of UniProt Q9BWG6 (Q9BWG6 whole entry, looked up): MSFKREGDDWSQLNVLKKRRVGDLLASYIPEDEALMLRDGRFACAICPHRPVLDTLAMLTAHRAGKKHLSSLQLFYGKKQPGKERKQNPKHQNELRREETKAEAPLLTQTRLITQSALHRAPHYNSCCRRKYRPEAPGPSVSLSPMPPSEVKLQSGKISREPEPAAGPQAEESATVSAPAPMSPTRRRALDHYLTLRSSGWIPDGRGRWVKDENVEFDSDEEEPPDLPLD
inactive: nilotinib -0.078 | [1] -0.045 | dasatinib 0.122 | [2] -0.091 | [3] 0.015 | quisinostat -0.061 | tipifarnib 0.045 | [4] 0.06 | [5] -0.104 | [6] -0.106

RAF1 isoform 2 (UniProt P04049)
inactive: nilotinib 0.054 | [1] -0.005 | dasatinib 0.169 | [2] -0.094 | [3] -0.022 | quisinostat -0.06 | tipifarnib -0.036 | [4] 0.063 | [5] -0.021 | [6] -0.008

RPL31 (UniProt P62899)
inactive: nilotinib 0.007 | [1] -0.034 | dasatinib 0.046 | [2] -0.036 | [3] -0.038 | quisinostat 0.043 | tipifarnib 0.021 | [4] -0.004 | [5] -0.018 | [6] 0.005

RECQL5 (UniProt O94762)
inactive: nilotinib -0.026 | [1] 0.057 | dasatinib 0.023 | [2] 0.011 | [3] -0.04 | quisinostat -0.013 | tipifarnib -0.064 | [4] 0.034 | [5] 0.343 | [6] 0.049

RDH11 (UniProt Q8TC12)
inactive: nilotinib 0.034 | [1] -0.05 | dasatinib -0.075 | [2] -0.045 | [3] -0.021 | quisinostat 0.038 | tipifarnib -0.038 | [4] 0.103 | [5] 0.034 | [6] -0.011

RPS26P11 (UniProt Q5JNZ5)
inactive: nilotinib 0.026 | [1] 0.027 | dasatinib -0.017 | [2] 0.044 | [3] 0.02 | quisinostat -0.151 | tipifarnib 0.004 | [4] -0.036 | [5] 0 | [6] -0.004

RAB3IL1 (UniProt Q8TBN0)
inactive: nilotinib -0.025 | [1] -0.026 | dasatinib -0.048 | [2] 0.041 | [3] 0.017 | quisinostat -0.002 | tipifarnib 0.037 | [4] 0.004 | [5] 0.017 | [6] 0.033

SERPINI1 (UniProt Q99574)
inactive: nilotinib -0.04 | [1] -0.013 | dasatinib 0.038 | [2] -0.034 | [3] -0.013 | quisinostat 0.035 | tipifarnib 0.036 | [4] 0.003 | [5] 0.009 | [6] -0.015

RABL3 (UniProt Q5HYI8)
Sequence of UniProt Q5HYI8 (Q5HYI8 whole entry, looked up): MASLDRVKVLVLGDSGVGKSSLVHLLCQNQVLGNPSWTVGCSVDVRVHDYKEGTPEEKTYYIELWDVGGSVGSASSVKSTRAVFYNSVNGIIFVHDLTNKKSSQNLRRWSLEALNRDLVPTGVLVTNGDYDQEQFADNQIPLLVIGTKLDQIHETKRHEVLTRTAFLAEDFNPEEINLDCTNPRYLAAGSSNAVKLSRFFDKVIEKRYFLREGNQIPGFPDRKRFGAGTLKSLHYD
inactive: nilotinib 0.049 | [1] -0.03 | dasatinib -0.077 | [2] -0.051 | [3] 0.01 | quisinostat -0.056 | tipifarnib 0.08 | [4] 0.084 | [5] -0.003 | [6] 0.267

RPAP1 (UniProt Q9BWH6)
Sequence of UniProt Q9BWH6 (Q9BWH6 whole entry, looked up): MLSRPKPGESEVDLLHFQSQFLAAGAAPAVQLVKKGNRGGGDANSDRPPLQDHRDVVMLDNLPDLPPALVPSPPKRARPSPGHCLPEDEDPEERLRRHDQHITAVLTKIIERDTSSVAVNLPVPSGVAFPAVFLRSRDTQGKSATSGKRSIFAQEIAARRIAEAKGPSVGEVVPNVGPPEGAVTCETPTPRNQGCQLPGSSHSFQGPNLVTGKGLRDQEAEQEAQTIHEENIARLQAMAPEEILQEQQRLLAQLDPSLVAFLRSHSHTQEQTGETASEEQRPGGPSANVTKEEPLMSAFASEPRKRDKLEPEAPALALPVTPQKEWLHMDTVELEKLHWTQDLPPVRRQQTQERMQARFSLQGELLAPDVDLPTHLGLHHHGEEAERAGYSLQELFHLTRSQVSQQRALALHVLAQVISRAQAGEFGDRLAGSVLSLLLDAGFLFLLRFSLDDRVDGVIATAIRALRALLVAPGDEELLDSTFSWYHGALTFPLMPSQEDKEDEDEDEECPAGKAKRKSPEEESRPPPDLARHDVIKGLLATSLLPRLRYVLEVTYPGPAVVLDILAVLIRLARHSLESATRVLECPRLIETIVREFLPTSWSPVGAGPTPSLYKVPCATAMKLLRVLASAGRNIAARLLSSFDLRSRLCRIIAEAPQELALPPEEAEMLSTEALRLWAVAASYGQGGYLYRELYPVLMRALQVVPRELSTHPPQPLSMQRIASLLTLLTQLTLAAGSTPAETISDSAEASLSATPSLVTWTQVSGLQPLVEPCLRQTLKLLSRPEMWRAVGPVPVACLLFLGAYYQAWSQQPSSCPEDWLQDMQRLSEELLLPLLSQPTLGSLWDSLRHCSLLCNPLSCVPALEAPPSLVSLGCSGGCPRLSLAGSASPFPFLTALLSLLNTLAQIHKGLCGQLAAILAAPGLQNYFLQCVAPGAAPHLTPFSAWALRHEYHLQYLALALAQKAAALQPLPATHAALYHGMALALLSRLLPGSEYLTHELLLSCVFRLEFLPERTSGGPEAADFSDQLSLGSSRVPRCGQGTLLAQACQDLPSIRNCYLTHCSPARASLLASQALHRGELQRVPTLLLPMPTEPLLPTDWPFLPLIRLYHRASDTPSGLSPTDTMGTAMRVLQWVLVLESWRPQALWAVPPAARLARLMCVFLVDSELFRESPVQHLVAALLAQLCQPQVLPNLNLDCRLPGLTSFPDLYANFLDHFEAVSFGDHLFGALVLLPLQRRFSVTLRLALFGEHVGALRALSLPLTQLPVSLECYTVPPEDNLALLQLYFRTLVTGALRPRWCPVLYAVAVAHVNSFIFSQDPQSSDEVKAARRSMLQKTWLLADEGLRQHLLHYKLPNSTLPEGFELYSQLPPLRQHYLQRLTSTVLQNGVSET
inactive: nilotinib -0.002 | [1] 0.014 | dasatinib -0.027 | [2] -0.01 | [3] 0.032 | quisinostat -0.02 | tipifarnib -0.01 | [4] 0.013 | [5] 0.029 | [6] 0.004

RPL27 (UniProt P61353)
inactive: nilotinib 0.022 | [1] -0.029 | dasatinib -0.049 | [2] 0.01 | [3] 0 | quisinostat 0.054 | tipifarnib -0.01 | [4] -0.017 | [5] -0.023 | [6] 0.012

RPN2 (UniProt P04844)
inactive: nilotinib -0.011 | [1] 0.005 | dasatinib -0.008 | [2] -0.013 | [3] -0.006 | quisinostat 0.049 | tipifarnib -0.015 | [4] -0.001 | [5] 0.011 | [6] -0.003

RRAGA (UniProt Q7L523)
inactive: nilotinib -0.144 | [1] 0.032 | dasatinib -0.025 | [2] -0.065 | [3] 0.024 | quisinostat -0.045 | tipifarnib 0.109 | [4] 0.082 | [5] 0.033 | [6] -0.04

RABEPK (UniProt Q7Z6M1)
Sequence of UniProt Q7Z6M1 (Q7Z6M1 whole entry, looked up): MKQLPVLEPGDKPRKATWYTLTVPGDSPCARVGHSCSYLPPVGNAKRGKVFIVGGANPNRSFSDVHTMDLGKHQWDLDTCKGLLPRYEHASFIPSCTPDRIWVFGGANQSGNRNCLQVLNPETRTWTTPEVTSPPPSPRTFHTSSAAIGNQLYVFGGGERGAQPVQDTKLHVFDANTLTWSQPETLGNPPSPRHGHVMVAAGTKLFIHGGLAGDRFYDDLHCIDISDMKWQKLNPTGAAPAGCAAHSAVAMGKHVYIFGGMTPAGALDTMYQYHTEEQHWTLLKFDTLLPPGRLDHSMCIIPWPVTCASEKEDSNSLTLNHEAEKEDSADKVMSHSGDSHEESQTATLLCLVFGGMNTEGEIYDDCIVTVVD
inactive: nilotinib -0.003 | [1] 0.005 | dasatinib 0.005 | [2] -0.01 | [3] 0.012 | quisinostat 0.004 | tipifarnib 0.007 | [4] -0.018 | [5] 0.013 | [6] 0.002

RNF149 (UniProt Q8NC42)
Sequence of UniProt Q8NC42 (Q8NC42 whole entry, looked up): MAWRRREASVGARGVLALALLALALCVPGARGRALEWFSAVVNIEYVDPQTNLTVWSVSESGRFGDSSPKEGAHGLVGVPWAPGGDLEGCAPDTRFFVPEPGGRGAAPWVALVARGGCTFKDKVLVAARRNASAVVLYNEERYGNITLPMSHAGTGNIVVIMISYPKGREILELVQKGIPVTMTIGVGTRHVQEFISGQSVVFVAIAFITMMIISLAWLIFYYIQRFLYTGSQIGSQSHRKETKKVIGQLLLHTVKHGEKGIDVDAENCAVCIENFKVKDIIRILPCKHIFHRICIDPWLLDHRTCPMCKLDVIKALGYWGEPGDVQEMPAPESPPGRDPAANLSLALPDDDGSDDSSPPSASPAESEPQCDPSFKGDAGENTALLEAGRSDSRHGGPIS
inactive: nilotinib 0.083 | [1] 0.129 | dasatinib -0.019 | [2] 0.099 | [3] 0.003 | quisinostat -0.019 | tipifarnib 0.087 | [4] 0.038 | [5] 0.156 | [6] -0.019

RNF123 (UniProt Q5XPI4)
inactive: nilotinib 0.012 | [1] -0.013 | dasatinib -0.059 | [2] 0.022 | [3] 0.054 | quisinostat -0.046 | tipifarnib -0.006 | [4] 0.04 | [5] 0.019 | [6] 0.01
